# This excerpt belongs to a sample that is enriched for hits.
# LmPK inh: inhibitors of Leishmania mexicana pyruvate kinase | purified LmPK, Kinase-Glo ATP luminescence, 1 h | Potency, µM (doses to about 57.5 µM), for inactives: at the top dose activity change, negative = inhibition, hits mostly inhibitors | 290,000 tested, 0.37% active; further: potency means the concentration at half of the fitted maximal effect; on the % scale 0 is the no-effect control and ±100 the full control effect
#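 In 50 mM imidazole pH 7.2 with 7 mM MgCl2, LmPK (0.1 nM) turned over PEP (0.5 mM) and ADP (0.1 mM) for 1 h at room temperature. Luciferase read-out of ATP.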
# RE007 growth inh: less growth of the S. pombe RE007 Vpr strain; S. pombe RE007 Vpr strain, BacTiter-Glo ATP luminescence, 24 h; Potency, µM (top dose mostly 92.2 µM), for the others: at the top dose activity change, negative = less growth, actives largely listed as inhibitors; 360,000 tested, 0.21% active; active means well fitted falling curve with a large enough effect; inconclusive means small, poorly fitted or top-dose-only effect; inactive means no such curve, though single readings can be large or run the other way; further: potency means the concentration at half of the fitted maximal effect; on the % scale 0 is the no-effect control and ±100 the full control effect; nearly all actives have a fitted effect of over 50% in size
#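 Fission yeast RE007 carrying one integrated HIV-1 vpr copy, seeded at OD 0.01 in PMG+AL medium with 23 nL pinned compound. Grown 24 h at 30 degrees; viability read by BacTiter-Glo luminescence after 5 min.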
# Cycloheximide cs: counter-screen hit for Shiga toxin inhibitors, cycloheximide. cell reporter, cycloheximide protein synthesis inhibition counterscreen. AID 2314. 300,000 tested, 12% active. max response, %; in the data active means max response mostly above about 13%, no sharp cut-off; inactive means mostly below about 14%; further: read at 38.3 µM for the half of the compounds with a filed dose; 0% is about no effect
# Giardia FBPA inh: blocks Giardia fructose-bisphosphate aldolase activity; A8B2U2; purified Giardia FBPA; Potency, µM (titrated, usually from 59.6 µM), for inactives: top-dose activity, negative = inhibition, actives largely listed as inhibitors; 290,000 tested, 0.71% active; further: potency means the concentration at half of the fitted maximal effect; on the % scale 0 is the no-effect control and ±100 the full control effect; nearly all actives have a fitted effect of over 55% in size
# Target sequence (A8B2U2 whole entry, looked up): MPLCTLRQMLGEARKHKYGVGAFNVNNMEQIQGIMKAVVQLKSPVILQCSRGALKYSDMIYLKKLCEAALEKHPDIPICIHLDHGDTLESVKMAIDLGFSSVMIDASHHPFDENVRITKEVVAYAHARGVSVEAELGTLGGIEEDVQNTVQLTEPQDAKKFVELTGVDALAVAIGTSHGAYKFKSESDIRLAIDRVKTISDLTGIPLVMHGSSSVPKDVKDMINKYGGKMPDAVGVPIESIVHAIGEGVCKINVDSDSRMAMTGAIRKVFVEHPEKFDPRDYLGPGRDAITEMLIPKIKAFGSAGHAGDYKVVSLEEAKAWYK
#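 40 nM FBPA preincubated 10 min at RT with compound (up to 57.5 uM final), then substrate plus GAPDH/TPI/NAD/arsenate coupling and diaphorase/resazurin added. Fluorescence read after 20 min at RT, 525/598 nm.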
# Shiga inhibitor: Shiga toxin inhibition; Vero cells, Shiga toxin protein synthesis inhibition reporter; inhibition, % at 38.7 µM; 290,000 tested, 9.2% active; in the data active means inhibition mostly above about 28%, no sharp cut-off; inactive means mostly below about 43%; further: 0% is about no effect
# TbPYK inhibitor: inhibitors of Trypanosoma brucei pyruvate kinase; Q57TT1; TbPYK enzyme, Kinase-Glo Plus ATP luminescence, 45 min; Potency, µM (series often up to 76.8 µM), without a hit: at the highest dose activity, negative = inhibition, actives largely listed as inhibitors; 410,000 tested, 0.12% active; AID 624173; further: potency means the concentration at half of the fitted maximal effect; on the % scale 0 is the no-effect control and ±100 the full control effect; nearly all actives have a fitted effect of over 50% in size
#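 Luminescent Kinase-Glo Plus end-point after 45 min room-temperature reaction of T. brucei pyruvate kinase started with 130 uM ADP (final). Buffer TEA 50 mM pH 7.2 with KCl, MgCl2, BSA, Tween-20; titration-based qHTS with fitted concentration-effect curves.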
# Active calls of the source: *; ? = inconclusive; . = not tested or not shown; + = active, no number; [ ] = another dose, or the depositor's remark. Unless noted, the call rests on the fitted dose curve; in most records, active means well fitted curve in the direction sought with a large enough effect; inconclusive means small, poorly fitted or top-dose-only effect, or another doubt; inactive means no such curve, though single readings can be large; an effect the other way counts as inactive or inconclusive.
SMILES,LmPK inh,RE007 growth inh,Cycloheximide cs,Giardia FBPA inh,Shiga inhibitor,TbPYK inhibitor
O=C(NC(=S)Nc1ccccc1[N+](=O)[O-])c1ccccc1,2.9%,-15.5%,45.2*,?,96.1*,-1.7%
Clc1cccc(OCc2nc(-c3ccncc3)n[nH]2)c1,-0.4%,0.7%,5.0,0.8%,6.6,-0.5%
COCCNc1cc(-c2ccccc2C(F)(F)F)ncn1,.,.,.,-6.2%,.,.
Cc1ccc(C)c(NC(=S)NNC(=O)c2sccc2C)c1,-13.7%,1.9%,28.8*,-11.8%,120.7*,-5.6%
CN(Cc1ccccc1)C(=O)COc1ccc(C(C)(C)C)cc1,-2.1%,0.2%,27.4*,-5.7%,57.2*,1.7%
CN(C)CCNc1oc(COc2ccc(-c3ccccc3)cc2)nc1C#N,1.2%,-6.7%,21.9,1.8%,-12.8,-8.4%
CCOC(=O)c1c(N)sc(C)c1-c1ccccc1,.,.,5.9,-24.5%,2.8,.
CC(C)CCSc1nc2ccccc2[nH]1,-26.7%,?,52.3*,-18.1%,102.5*,3.1%
O=C1c2ccccc2C(=O)C1c1ccncc1,-17.6%,-0.2%,22.2*,-1.6%,46.2,-16.9%
COC(=O)[C@@]1(Cc2ccccc2)[C@H]2c3cc(C(=O)N(C)C)n(CCN4CNCC4=O)c3C[C@H]2CN1C(=O)c1ccccc1,.,.,.,-22.4%,.,.
N#CCSc1nc(-c2ccccc2)cs1,-1.7%,-18.0%,29.6*,-6.4%,49.8*,-0.5%
O=C(CSc1nc(-c2ccccc2)cs1)NC(=O)NCc1ccco1,-2.0%,7.7%,24.7*,-4.2%,19.0,-6.0%
COc1ccc(/C=N/Nc2cc(C)nc3ccccc23)cc1,-0.1%,-3.2%,11.0,2.2%,0.6,-1.3%
OCCc1ccc(-c2ccc(Cl)cc2)o1,-2.5%,?,30.6*,-0.3%,107.8*,-0.9%
Cc1ccc(C(=O)OCC(=O)N2CCCCCC2)c(O)c1,.,-10.2%,.,.,.,-8.9%
N#Cc1cccc(-c2nccc(-n3ccnc3)n2)c1,.,.,.,-2.6%,.,.
COc1ccc(-c2cn3nc(SCC(=O)NC4CCCCC4)ccc3n2)cc1,7.9%,-0.8%,49.9*,1.3%,94.6*,-4.0%
CC(=O)c1cccc(OCCCOc2cccc3cccnc23)c1,-0.9%,-20.4%,18.6*,-3.8%,20.3,-0.8%
O=C(Nc1cc2c(cc1C(=O)O)OCCCO2)c1ccc(F)cc1F,-2.2%,2.4%,16.9*,-2.3%,45.4,1.2%
CCCCCC(=O)N/N=C(\C)c1ccc(NC(=O)c2ccco2)cc1,-0.6%,-11.4%,29.8*,4.4%,80.9*,0.0%
COc1ccc(NC(=O)C(NC(=O)Cc2cccs2)c2ccc(C)cc2)cc1 (configuration not stated),-2.5%,15.0%,0.0,2.6%,-6.9,1.1%
O=C(OCc1nnc(-c2ccccc2)o1)c1ccc(Cl)cc1,6.4%,-13.0%,-0.7,-1.9%,-1.4,0.0%
COc1ccc(OC)c(NC(=O)Nc2ccc(Cl)cc2)c1,4.1%,-21.0%,10.1,-8.8%,31.0,0.0%
CSc1nc(N)nc(SCC(=O)c2ccc(C)cc2)c1C#N,2.2%,5.1%,27.9*,0.6%[12.9 µM],+,-7.1%
CC(C)(C)OC(=O)N1CCC(c2c(C(=O)N3CCN(Cc4ccccc4)CC3)cnn2-c2cccc(Cl)c2)CC1,.,.,.,.,.,0.9%
SMILES,LmPK inh,RE007 growth inh,Cycloheximide cs,Giardia FBPA inh,Shiga inhibitor,TbPYK inhibitor
CC(C)(C)c1cc(NC(=O)c2cccc([N+](=O)[O-])c2)no1,0.5%,-2.5%,59.1*,3.3%,92.4*,-10.7%
COc1cc(O)c(C(=O)/C=C/c2ccc(O)c(OC)c2)c(OC)c1,.,.,.,-4.7%,.,.
Cc1cc(C)n(CCc2nc(-c3ccc(-c4ccccc4)cc3)cs2)n1,-0.9%,5.7%,58.3*,0.4%,88.2*,-2.6%
Cc1cc(C)cc(OCc2ccc(C(=O)NN)o2)c1,2.1%,-2.8%,1.1,-3.1%,21.3,-0.9%
N#C/C(=N\Nc1ccccc1)C(=N)N1CCCCC1,-1.4%,6.5%,27.5*,-5.1%,61.1*,-9.0%
Cc1ccc(Cc2nc(-c3ccccn3)no2)cc1,-6.8%,-1.8%,40.5*,4.4%,68.8*,3.1%
O=C(N/N=C/c1c(F)cccc1Cl)C1CC1,10.1%,-22.5%,-4.7,0.1%,-4.3,6.4%
Cn1cc(C(=O)N/N=C/c2cccs2)c2ccccc21,3.2%,4.8%,39.1*,0.2%,67.5*,2.1%
CC(NC(=O)c1cc(-c2ccncc2)nc2ccc(Cl)cc12)C1CCCO1 (configuration not stated),0.0%,4.8%,13.2*,.,38.0*,3.4%
CS(=O)(=O)c1ccc2nc(NC(=O)c3ccc(NS(=O)(=O)c4ccc(F)c(F)c4)cc3)sc2c1,2.3%,-1.7%,14.8,-6.9%,28.2,-3.8%
Cc1c2cnn(CC(=O)NC3CCCC3)c(=O)c2c(C)n1Cc1ccccc1,-3.3%,8.6%,28.9*,-3.5%,76.9*,1.9%
CCc1c(C(=O)Nc2ccc(C)c(C)c2)[nH]c(C)c1C(C)=O,-2.3%,4.2%,40.0*,3.9%,83.6*,-7.2%
Oc1ccc2ccccc2c1/C=N/Nc1nnc(-c2ncc[nH]2)c2ccccc12,1.6%,29.2%,47.7*,7.5%,24.7,1.1%
COc1ccc(-c2csc(CCn3nc(C)cc3C)n2)cc1,4.6%,15.1%,20.5*,-9.6%,24.4,2.0%
CC1CCCC(NC(=O)COC(=O)c2ccc([N+](=O)[O-])s2)C1C (configuration not stated),.,?,.,.,.,1.9%
Cc1cc(C)nc(NC(=O)CSc2nc3ccccc3o2)n1,-0.7%,-2.9%,51.3*,-9.4%,57.8*,-9.1%
O=C(Nc1nc2c(F)cc(F)cc2s1)C1CC1,0.9%,6.3%,44.1*,17.0%,84.7*,3.5%
COc1ccc(OC)c(NC(=O)c2ccccc2N(Cc2ccccc2)S(C)(=O)=O)c1,5.8%,4.2%,-1.2,-9.9%,12.6,12.6µM*
O=C1c2ccccc2C(=O)C2OC12 (configuration not stated),7.6%,.,-1.4,?,23.8,.
Cc1ccn2c(CN3CCOCC3)c(-c3ccccc3)nc2c1,-3.6%,-8.5%,28.0*,-4.0%,47.7*,-0.4%
Fc1ccc(CSc2nsc(SCc3ccc(F)cc3)n2)cc1,1.0%,0.0%,10.8,0.5%,-41.1,-8.6%
Cc1ccccc1NC(=O)CCCSc1nc2ccccc2s1,3.3%,?,20.4,-8.7%,3.8,-1.1%
